Screens: PubChem BioAssay, several laboratories
Most compounds without a hit are left out; they make up all but 2.8% or so of the library.
SENP8 block-1 – human SENP8 protease inhibitors, primary screen, biochemical, fluorescence, Nedd8 protein substrate, uHTS. Sentrin-specific protease 8 (Homo sapiens), Q96LD8. recombinant SENP8. inhibition, % at 20 µM. hit rate 0.64% among 360,000. AID 602440, 2012; in the data active = inhibition mostly above about 40%, no sharp cut-off; inactive = mostly below about 27%
SENP6 inh – SENP6 protease inhibitors, primary screen, biochemical, luminescence, uHTS. Recombinant SENP6 catalytic domain, aminoluciferin luminescence. Sentrin-specific protease 6 (Homo sapiens), Q9GZR1. hit rate 1.8% among 330,000. inhibition, % at 10 µM;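 active = inhibition above about 50% at the single tested dose, limit read from the data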
SENP7 inh – SENP7 protease inhibitors, primary screen, biochemical, luminescence, uHTS. Sentrin-specific protease 7 (Homo sapiens), Q9BQF6. inhibition, % at 5 µM. hit rate 1.5% among 330,000. recombinant SENP7, Z-RLRGG-aminoluciferin luminescence, 40 min;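 active = inhibition above about 50% at the single test dose, limit read from the data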
Target sequence (Q9BQF6 706-1050 limits assumed): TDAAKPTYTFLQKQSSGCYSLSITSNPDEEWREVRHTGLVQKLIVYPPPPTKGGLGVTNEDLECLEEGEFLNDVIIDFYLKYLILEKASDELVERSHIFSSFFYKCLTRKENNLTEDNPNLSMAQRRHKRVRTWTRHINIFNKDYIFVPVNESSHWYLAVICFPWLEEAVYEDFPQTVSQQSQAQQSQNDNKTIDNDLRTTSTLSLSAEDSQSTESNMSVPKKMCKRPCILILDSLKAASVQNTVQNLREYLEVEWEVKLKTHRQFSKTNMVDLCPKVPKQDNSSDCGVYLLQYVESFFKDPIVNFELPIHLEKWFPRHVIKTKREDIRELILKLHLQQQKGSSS
Platelet DG rel – inhibitors of platelet dense granule secretion, primary screen, cell-based, MLPCN, human platelets; human platelet-rich plasma, SFLLRN dense granule ATP release, luminescence; inhibition, %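 (compounds screened at 7.5 µM in platelet-rich plasma)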; hit rate 0.22% among 300,000;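 active = mean replicate score, as percent of positive control, at or above 50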
SENP8 block-2 – SENP8 protease inhibitors, primary screen, biochemical, luminescence. purified SENP8, Z-RLRGG-aminoluciferin cleavage. inhibition, % at 10 µM. hit rate 1.2% among 330,000. Sentrin-specific protease 8 (Homo sapiens), Q96LD8; in the data active = inhibition above about 50%
HSP90 inh – HSP90 inhibitors, primary screen, cell lysate, luminescence; inhibition, % at 5.6 µM; Rabbit reticulocyte lysate, luciferase refolding luminescence, 3 h; Heat shock protein HSP 90 (rabbit reticulocyte lysate; luciferase refolding); hit rate 0.91% among 290,000;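 active = inhibition above the screen-wide mean plus 3 SD, computed separately per campaign, cut at about 16% in these data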;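 also: inhibitors lower the luminescence because luciferase stays unfolded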
SENP8 confirm – SENP8 protease inhibitors, retest, confirmation, biochemical, luminescence, single concentration | shares compounds with SENP7 inh | Recombinant SENP8, Z-RLRGG-aminoluciferin luminescence, 60 min | inhibition, % at 12.5 µM | hit rate 40% among 6,200;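 active = mean inhibition across replicates above about 50%, limit read from the data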
SENP6 confirm – SENP6 protease inhibitors, confirmation, biochemical, luminescence, single concentration | shares compounds with SENP7 inh | recombinant SENP6, Z-RLRGG-aminoluciferin luminescence | hit rate 58% among 6,200 | inhibition, % at 12.5 µM
SENP7 conf – SENP7 protease inhibitors, retest, confirmation, biochemical, luminescence, single concentration; AID 488917, 2010; hit rate 69% among 6,200; recombinant SENP7, Z-RLRGG-aminoluciferin luminescence, 40 min; shares compounds with SENP7 inh; inhibition, % at 12.5 µM
Casp3 select – caspase-3 protease inhibitors, confirmation, selectivity assay for SENP inhibitor project, biochemical, single concentration; hit rate 60% among 6,200; purified caspase-3, Z-DEVD-aminoluciferin luminescence, 60 min; shares compounds with SENP7 inh; inhibition, % at 12.5 µM; AID 488918, 2010;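 active = mean inhibition above about 50%, limit read from the data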
Target sequence (P42574 28-227 limits assumed): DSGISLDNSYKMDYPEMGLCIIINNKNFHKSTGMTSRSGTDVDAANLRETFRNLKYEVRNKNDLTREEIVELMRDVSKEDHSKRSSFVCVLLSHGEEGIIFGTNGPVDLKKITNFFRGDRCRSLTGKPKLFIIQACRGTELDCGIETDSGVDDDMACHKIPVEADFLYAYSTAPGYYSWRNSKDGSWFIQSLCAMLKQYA
SENP luc ctr – counter-screen for SENP inhibitors: luminescence interference; shares compounds with SENP7 inh; Pre-incubated SENP8/Z-RLRGG-aminoluciferin, luciferase luminescence interference; inhibition, % at 12.5 µM; hit rate 39% among 6,200;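 active = mean inhibition above about 50% when retested at one dose, limit read from the data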
Of the large screens only hits and unclear results are named; the others gave an inactive call (follow-up assays come after a bar, where shown).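 The calls were made as follows, unless noted: active = mean inhibition above about 50% in the one-dose retest (limit read from the data); inactive = the rest.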

c1ccc(-c2cc(-c3ccccc3)ncn2)cc1	none (no result: Platelet DG rel, HSP90 inh)
Cc1ccnc(NC(=O)CCC(=O)c2cccs2)c1	SENP6 inh 86.7, SENP7 inh 56.1, SENP8 block-2 75.0 (no result: HSP90 inh) | SENP8 confirm 92.2 | SENP6 confirm 90.7 | SENP7 conf 98.7 | Casp3 select 95.1 | SENP luc ctr 90.7
O=[N+]([O-])c1ccc2nc(-c3ccc(Cl)cc3)[nH]c2c1	SENP6 inh 75, SENP7 inh 63, SENP8 block-2 54 | SENP8 confirm 68 | SENP6 confirm 72 | SENP7 conf 87 | Casp3 select 50 | SENP luc ctr inactive
CC(C)(C)c1ccc(-c2nc(N)nc(N)n2)cc1	none
Cc1ccc(N=Nc2c(C)[nH]n(C(N)=S)c2=O)cc1C	SENP8 block-1 57, SENP6 inh 90, SENP7 inh 78, SENP8 block-2 78 | SENP8 confirm 61 | SENP6 confirm 54 | SENP7 conf 67 | Casp3 select 73 | SENP luc ctr inactive
CC(=O)Nc1ccc2oc(-c3ccccc3Br)nc2c1	SENP6 inh 83.6, SENP7 inh 58.7, SENP8 block-2 58.3 | SENP8 confirm 81.0 | SENP6 confirm 76.3 | SENP7 conf 90.4 | Casp3 select 67.7 | SENP luc ctr 64.7
COc1ccc(O)c(CN2CCC(n3nccc3NC(=O)c3ccccc3Cl)CC2)c1	none
COc1cccc(OCc2nc3ncc(Br)cc3[nH]2)c1	none
CN(C)CCCN(C(=O)c1ccc(Br)s1)c1nc2cc3c(cc2s1)OCCO3	none (no result: HSP90 inh)
CSc1nc2sc3c(c2c(=O)n1C)CCC3	none
CNC(=S)Nc1ccc(-c2nc3ccc(C)cc3s2)cc1	SENP6 inh 74.3, SENP8 block-2 63.8 | SENP8 confirm inactive | SENP6 confirm 64.2 | SENP7 conf 86.4 | Casp3 select inactive | SENP luc ctr inactive
CC(=O)c1sc(N/N=C\c2ccccc2O)nc1C	SENP6 inh 68.3, SENP8 block-2 56.4 | SENP8 confirm inactive | SENP6 confirm inactive | SENP7 conf 81.8 | Casp3 select inactive | SENP luc ctr inactive
Cc1[nH]n(C(N)=S)c(=O)c1N=Nc1cc(-c2ccc(Br)cc2)[nH]n1	SENP6 inh 69, SENP8 block-2 55 | SENP8 confirm inactive | SENP6 confirm inactive | SENP7 conf inactive | Casp3 select inactive | SENP luc ctr inactive
COc1cc2sc3ccc(-c4ccc(N(C)C)nc4)cc3c(=O)c2cc1OC	SENP6 inh 79, SENP7 inh 56, SENP8 block-2 74 (no result: SENP8 block-1, HSP90 inh) | SENP8 confirm inactive | SENP6 confirm inactive | SENP7 conf inactive | Casp3 select inactive | SENP luc ctr inactive
COc1cccc(NC(=O)c2nnn(CCc3ccccc3)c2N)c1	SENP6 inh 72, SENP7 inh 76, SENP8 block-2 64 | SENP8 confirm 76 | SENP6 confirm 75 | SENP7 conf 93 | Casp3 select 75 | SENP luc ctr 62
Cc1cc(C)nc(SCC(=O)N/N=C/c2ccc3c(c2)OCO3)n1	SENP6 inh 62, SENP8 block-2 52 | SENP8 confirm inactive | SENP6 confirm inactive | SENP7 conf inactive | Casp3 select inactive | SENP luc ctr inactive
Cc1ccc(-c2csc(NC(=O)c3ccc(Br)cc3)c2C(=O)O)cc1	SENP6 inh 71, SENP8 block-2 86 | SENP8 confirm inactive | SENP6 confirm 87 | SENP7 conf 74 | Casp3 select 76 | SENP luc ctr inactive
CCCC(C)C(=O)Nc1nc(C)c(-c2csc(Nc3ccccc3OC)n2)s1 (stereo unspecified)	none
Cc1cc(C)c(S(=O)(=O)N2CCCCC2CCNC(=O)C(=O)NCc2cccnc2)c(C)c1 (stereo unspecified)	none (no result: HSP90 inh)
Cc1noc(C)c1S(=O)(=O)NC(=O)C1(C)CCN1C(=O)CC(c1ccccc1)c1ccccc1 (stereo unspecified)	none (no result: SENP6 inh, SENP7 inh, Platelet DG rel, SENP8 block-2, HSP90 inh)
CN=c1scc(-c2ccccc2F)n1/N=C/c1ccc[nH]1	SENP8 block-2 90.8, HSP90 inh 85.4 | SENP8 confirm 98.2 | SENP6 confirm 99.5 | SENP7 conf 102.6 | Casp3 select 96.0 | SENP luc ctr 97.4
Cc1ccc(/C=N/NC(=O)c2nnn(-c3nonc3N)c2CSc2ccc(Cl)cc2)o1	none
COc1cccc(-c2nnc(N)o2)c1	none
C(=N\Nc1nc2ccccc2[nH]1)/c1ccccc1	none
Cc1cc(C(=O)NC(=S)Nc2cccc(NC(=O)C(C)C)c2)ccc1[N+](=O)[O-]	SENP6 inh 71, SENP7 inh 77, SENP8 block-2 56 | SENP8 confirm inactive | SENP6 confirm 61 | SENP7 conf 95 | Casp3 select 78 | SENP luc ctr 51
Cc1[nH]n(C(N)=S)c(=O)c1N=Nc1ccc(S(=O)(=O)N2CCCCCC2)cc1	SENP6 inh 73 | SENP8 confirm 51 | SENP6 confirm inactive | SENP7 conf inactive | Casp3 select inactive | SENP luc ctr inactive
Cc1ccccc1OCc1nc2ccccc2[nH]1	SENP6 inh 80, SENP7 inh 86, SENP8 block-2 68 | SENP8 confirm 72 | SENP6 confirm 72 | SENP7 conf 92 | Casp3 select 86 | SENP luc ctr 62
COc1ccc(C(=O)NCc2nnc(SCC(=O)N3CCc4ccccc43)n2CCc2ccccc2)cc1	none
CCOC(=O)Cc1ccc2sc(-c3ccccc3)nc2c1	SENP6 inh 97, SENP7 inh 99, Platelet DG rel 55, SENP8 block-2 95 | SENP8 confirm 98 | SENP6 confirm 99 | SENP7 conf 102 | Casp3 select 97 | SENP luc ctr 92
CCn1c(SC(C)C(=O)NCC2CCCO2)nc2ccccc21 (stereo unspecified)	none (no result: Platelet DG rel, HSP90 inh)
CC(C)c1ccc(-c2csc(NC(=O)c3cccs3)c2C(=O)O)cc1	SENP6 inh 96, SENP8 block-2 91 | SENP8 confirm inactive | SENP6 confirm 98 | SENP7 conf 90 | Casp3 select 84 | SENP luc ctr 84
CCCS(=O)(=O)NC(=O)C1(C)CCCN(C(=O)c2cc(-c3cccs3)oc2C)C1 (stereo unspecified)	none (no result: SENP6 inh, SENP7 inh, Platelet DG rel, SENP8 block-2, HSP90 inh)
